NS1 function inh: blocks influenza NS1 protein function. Potency, µM (titrated, usually from 46.1 µM), without a hit: at the top dose activity, positive = more growth. 270,000 compounds, 0.4% hits. AID 2326; calls by dose curve; further: potency means the concentration at half of the fitted maximal effect; actives are rising curves; nearly all actives have a fitted effect of over 50% in size
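Compounds were scored for reversing the slow growth caused by influenza A NS1 in S. cerevisiae, measured by optical density at 600 nm. Assay medium contained 2% galactose at pH 6.0; NS1-free yeast of the same strain were the positive control.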
Pf growth 96h: inhibits malaria parasite growth, 96 h; P. falciparum luciferase reporter growth, 96 h; Potency, µM (highest dose often 28.7 µM), for inactives: top-dose activity change, negative = inhibition, usual class: inhibitors; 320,000 compounds, 6.9% hits; AID 504834; further: potency means the concentration at half of the fitted maximal effect; on the % scale 0 is the no-effect control and ±100 the full control effect
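Two parasite generations (96 h, 37 C, 5% CO2) of compound exposure in infected erythrocytes (0.05% parasitemia, 2% hematocrit). Luciferase-reporter P. falciparum; decreased luminescence indicates inhibited growth, aimed at apicoplast-acting delayed death.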
Cycloheximide cs: affects cycloheximide protein synthesis inhibition readout, counter-screen | cell reporter, cycloheximide protein synthesis inhibition counterscreen | max response, % | 300,000 compounds, 12% hits; in the data active means max response mostly above about 13%, no sharp cut-off; inactive means mostly below about 14%; further: read at 38.3 µM for the half of the compounds with a filed dose; 0% is about no effect
Pf growth 48h: inhibits P. falciparum growth in the first generation, 48 h; P. falciparum luciferase growth in erythrocytes, 48 h; Potency, µM (doses to about 28.7 µM), inactives show at the highest dose activity change, negative = inhibition, most hits filed as inhibitors; 310,000 compounds, 5.9% hits; AID 504832; further: potency means the concentration at half of the fitted maximal effect; on the % scale 0 is the no-effect control and ±100 the full control effect
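Cell-based growth assay: transgenic P. falciparum expressing firefly luciferase, cultured in red cells within RPMI 1640 containing 0.5% w/v Albumax, 24 mM bicarbonate and gentamycin. A drop in luciferase activity indicates inhibition.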
Shiga inhibitor: inhibitors of Shiga toxin in Vero cells; Vero cells, Shiga toxin protein synthesis inhibition reporter; AID 2315; inhibition, % at 38.7 µM; 290,000 compounds, 9.2% hits; in the data active means inhibition mostly above about 28%, no sharp cut-off; inactive means mostly below about 43%; further: 0% is about no effect
Active calls of the source: *; ? = inconclusive; . = no result shown; [ ] = another dose, or the depositor's remark. Only some compounds are listed: those with a hit (about 21% of all), similar ones and a draw of the others. Unless noted, the call rests on the fitted dose curve; in most records, active means well fitted inhibition curve with a large enough effect; inconclusive means small, poorly fitted or top-dose-only effect, or another doubt; inactive means no such curve, though single readings can be large or run the other way.

SMILES	NS1 function inh	Pf growth 96h	Cycloheximide cs	Pf growth 48h	Shiga inhibitor
CC(=O)C1=C(c2ccccc2)N(C(C)=O)n2c(C)nnc2S1	3%	-20%	10	2.3µM*	29
O=C(CCc1nnc(CCCCc2ccccc2)o1)N1CCC(N2CCCC2)CC1	2%	15%	-7	?	12
CCOc1cccc2sc(NC(=O)c3ccc(Br)s3)nc12	1%	7.4µM*	-2	.	-3
CN(C)N1C(N)=C(C#N)C(c2ccc(Br)cc2)C2=C1CC(C)(C)CC2=O (configuration not stated)	-1%	14%	-1	2%[0.00184 µM]	-3
Cc1ccn2c(=O)c(C(=O)NC3CCCCC3C)c(O)nc2c1 (configuration not stated)	.	?	.	2.3µM*	.
Cc1ccc(Cn2cc(C=O)c(-c3ccc(C)cc3)n2)cc1	-16%	15%	52*	32%	78*
COc1ccc(OC)c(-c2cn(S(=O)(=O)c3ccccc3)nc2N)c1	-6%	15µM*	1	.	9
CCOC(=O)c1c(CSc2ccc(C)cc2)n(C)c2cc(Br)c(O)c(CN(C)C)c12	12%	10%	1	4.1µM*	-4
O=C(c1ccccc1Cc1ccccc1)N1CCN(S(=O)(=O)c2ccccc2[N+](=O)[O-])CC1	.	13µM*	.	?	.
COC(=O)C(NC(=O)c1ccc(Cl)cc1)(Nc1nc(C)cs1)C(F)(F)F (configuration not stated)	12%	?	-1	2%	27
CC(C)CCNC(=O)c1ccc(-c2ccccc2)cc1	-9%	93%	36*	40%	84*
COc1ccc(C(=O)NCC(=O)N/N=C/c2cn(C)c3ccccc23)cc1OC	-5%	?	9	1%	-3
CCC(=O)N1C(=O)C2(Nc3ccccc3N2)c2ccccc21	.	38%	-6	18%	-8
CCn1c(NCc2cc(OC)ccc2OC)nc2ccccc21	-8%	-19%	30*	?	69*
c1cncc(-c2nc(NCCCN3CCOCC3)c3c4c(sc3n2)CCC4)c1	.	?	7	12µM*	-4
Cn1c(=NC(=O)C2CCCCC2)sc2cc([N+](=O)[O-])ccc21	.	31%	42*	42%	99*
c1cc(-c2nnc(-c3ccncc3)o2)ccn1	-3%	137%	-1	.	14
Cc1ccc(CCNC(=O)C2CCN(S(=O)(=O)N3CCOCC3)CC2)cc1	-7%	?	-2	3%	12
Cc1cc2cc(CNC(=S)NC3CCCCC3)ccc2n1C	.	-11%	-5	?	17
COc1ccc(-c2nnc(-c3cccs3)o2)cc1OC	-31%	34%	51*	113%	92*
CC(NC(=O)c1ccc([N+](=O)[O-])o1)C12CC3CC(CC(C3)C1)C2 (configuration not stated)	-76%	29%	35*	6.6µM*	45*
O=C(NCc1ccc(Cl)cc1)c1ccc(-n2cccn2)nc1	.	29%	-6	162%	-15
Cc1nnc(SC(C)C(=O)N(C)C2CCCCC2)n1N (configuration not stated)	.	?	.	-16%	.
CCn1ccnc1CN1CCCC(C(=O)c2ccc(SC)cc2)C1 (configuration not stated)	7%	12%	0	?	-5
O=C(N/N=C/C1CC=CCC1)c1ccc(O)cc1O (configuration not stated)	5%	45%	71*	5%	34
SMILES	NS1 function inh	Pf growth 96h	Cycloheximide cs	Pf growth 48h	Shiga inhibitor
O=C1/C(=C\c2ccc(Br)o2)Cc2ccccc21	-8%	22%	73*	48%	53*
CC(Oc1ccc(Cl)cc1Cl)c1nc(-c2ccccn2)no1 (configuration not stated)	-93%	-1%	36*	13%	97*
COc1ccc(CNS(=O)(=O)c2cc(Br)cc3c2N(C(C)=O)C(C)C3)cc1 (configuration not stated)	6%	4.1µM*	-1	-8%	-5
CCOC(=O)c1cc(NC(=O)Nc2ccccn2)c(C)nc1C	.	55%	27*	42%	37
COc1ccc(C(=O)C2CCCN(Cc3cc(Cl)ccc3O)C2)c(OC)c1 (configuration not stated)	-26%	16%	-1	?	-10
CCN1C(=O)[C@H]2[C@@H](c3ccc(-c4cccc(Cl)c4)cc3)N[C@@](Cc3ccccc3)(C(=O)OC)[C@H]2C1=O	.	4.7µM*	.	4.7µM*	.
CN(C)CCNC(=O)C1CCN(S(=O)(=O)c2ccc3ccccc3c2)CC1	-3%	-18%	0	50%	-16
COc1ccc(C(C)(C)C)cc1NC(=S)NCCN1CCOCC1	10%	?	-2	-18%	-30
CS(=O)(=O)N(CC(=O)NC1CCCCC1)c1cccc(F)c1	11%	?	11	37%	-14
CCOC(=O)c1cnc2c(c(C)nn2CC)c1NC1CC1	-37%	?	11	?	-7
CC(=O)c1cc(-c2ccc(F)cc2)n(CCC(=O)Nc2cc(C)[nH]n2)c1C	-3%	14%	-5	-25%	11
Cc1ccc(OCC(=O)N2CCCCC2)c(Br)c1	-9%	20%	38*	34%	63*
COc1ccccc1CC(=O)Nc1cccc(C(=O)Nc2nccs2)c1	3%	?	11	?	28
CC(=O)c1ccc(OCc2cc(C(=O)N3CCC[C@H]3CO)no2)cc1	0%	?	11	-12%	17
CC(=O)SC1CC(=O)N(c2c(C)cccc2C)C1=O (configuration not stated)	2%	13%	-5	1.9µM*	-3
CCN(CC)S(=O)(=O)c1ccc(N2CCOCC2)c(NC(=O)COc2ccc(C#N)cc2)c1	-4%	-25%	0	?	5
CCCNC(=O)c1nc(C)n(-c2ccc([N+](=O)[O-])cc2)n1	.	4%	2	3%	-4
CCCCN(CC)c1nc(C)nc2c1c(C)c(C)n2-c1c(C)cc(C)cc1C	.	.	5	.	5
Nc1ncnc2nc(SCC(=O)Nc3ccccc3F)[nH]c12	21%	?	-2	12%	-14
Cc1ccc(C(=O)O/N=C(\N)Cc2ccc([N+](=O)[O-])cc2)c(Cl)c1	-76%	-21%	9.8*	?	42
CCOC(=O)c1ccc(N/C=C\C(=O)c2cccc(OC)c2)cc1	-10%	108%	48*	138%	95*
CCn1c(CCCCc2n[nH]c(=S)n2CC)n[nH]c1=S	3%	18%	6	4%	8
CC(C(=O)Nc1ccc2c(c1)OCCO2)c1ccc([N+](=O)[O-])cc1 (configuration not stated)	0%	21%	-2	3.3µM*	-4
COCc1nnc(NC(=O)C2CCN(C(=O)c3ccco3)CC2)s1	-6%	?	1	9%	-3
O=C(Nc1cc(C(F)(F)F)ccc1N1CCOCC1)c1ccc(Cl)nc1	7%	.	-2	9.3µM*	-18
COc1ccc([C@@H]2[C@@H]3C(=O)N(C(C)(C)C)C(=O)[C@@H]3[C@]3(Cc4ccccc4)C(=O)N(c4cccc(F)c4)C(=O)N23)cc1	.	9.3µM*	.	?	.

From PubChem BioAssay
